Inconclusive results are not listed. Active and inactive are the calls of the source. Calls come from the whole dose curve; as a rule, active = well fitted inhibition curve with a large enough effect; inconclusive = small, poorly fitted or top-dose-only effect; inactive = flat fitted curve, though single readings scatter.
Key:
[1] = tested on: ECU; assay: qHTS profiling for inhibitors of Plasmodium falciparum proliferation (AID 504749); settings: P. falciparum in erythrocytes, SYBR Green DNA, 72 h; series mostly up to 28.7 µM
In short: (§1)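 P. falciparum-infected erythrocytes (0.3% parasitemia, 2.5% hematocrit) incubated with compound 72 h at 37 C, 5% CO2. Parasite DNA detected by SYBR Green after lysis, overnight at room temperature; normalised to 0.29 uM artemisinin and DMSO.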

[2] = tested on: FAB9; assay: as above; settings: P. falciparum in erythrocytes, SYBR Green DNA, 72 h; series mostly up to 28.7 µM
In short: as §1

[3] = tested on: GB4; assay: as above; settings: P. falciparum in erythrocytes, SYBR Green DNA, 72 h; series mostly up to 28.7 µM
In short: as §1

[4] = tested on: HB3; assay: as above; settings: P. falciparum in erythrocytes, SYBR Green DNA, 72 h; series mostly up to 28.7 µM
In short: as §1

[5] = tested on: ICS; assay: as above; settings: P. falciparum in erythrocytes, SYBR Green DNA, 72 h; series mostly up to 28.7 µM
In short: as §1

[6] = tested on: JCK; assay: as above; settings: P. falciparum in erythrocytes, SYBR Green DNA, 72 h; series mostly up to 28.7 µM
In short: as §1

[7] = tested on: N140; assay: as above; settings: P. falciparum in erythrocytes, SYBR Green DNA, 72 h; series mostly up to 28.7 µM
In short: as §1

[8] = tested on: P93_24; assay: as above; settings: P. falciparum in erythrocytes, SYBR Green DNA, 72 h; series mostly up to 28.7 µM
In short: as §1

[9] = tested on: P94_40; assay: as above; settings: P. falciparum in erythrocytes, SYBR Green DNA, 72 h; series mostly up to 28.7 µM
In short: as §1

[10] = tested on: PAD; assay: as above; settings: P. falciparum in erythrocytes, SYBR Green DNA, 72 h; series mostly up to 28.7 µM
In short: as §1

[11] = tested on: PC15; assay: as above; settings: P. falciparum in erythrocytes, SYBR Green DNA, 72 h; series mostly up to 28.7 µM
In short: as §1

[12] = tested on: PC26; assay: as above; settings: P. falciparum in erythrocytes, SYBR Green DNA, 72 h; series mostly up to 28.7 µM
In short: as §1

[13] = tested on: PC49; assay: as above; settings: P. falciparum in erythrocytes, SYBR Green DNA, 72 h; series mostly up to 28.7 µM
In short: as §1

[14] = tested on: SC27B; assay: as above; settings: P. falciparum in erythrocytes, SYBR Green DNA, 72 h; series mostly up to 28.7 µM
In short: as §1

[15] = tested on: TAB109; assay: as above; settings: P. falciparum in erythrocytes, SYBR Green DNA, 72 h; series mostly up to 28.7 µM
In short: as §1

[16] = tested on: TAB113; assay: as above; settings: P. falciparum in erythrocytes, SYBR Green DNA, 72 h; series mostly up to 28.7 µM
In short: as §1

[17] = tested on: TAB165; assay: as above; settings: P. falciparum in erythrocytes, SYBR Green DNA, 72 h; series mostly up to 28.7 µM
In short: as §1

[18] = tested on: W2; assay: as above; settings: P. falciparum in erythrocytes, SYBR Green DNA, 72 h; series mostly up to 28.7 µM
In short: as §1

[19] = tested on: HEK293; assay: Cytotoxic Profiling of Annotated Libraries Using Quantitative High-Throughput Screening (AID 1296008); settings: Five cell lines viability, CellTiter-Glo ATP luminescence, 48-72 h; max response: stronger effect = lower value; for max response: % is set by controls: 0 for no effect and ±100 for the full control effect
In short: (§2)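 Cells exposed to compounds for 48 or 72 hr at 37 degrees Celsius. Viability read as ATP-coupled luminescence with CellTiter-Glo after 10 min at room temperature.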

[20] = tested on: CRL-7250; assay: as above; settings: Five cell lines viability, CellTiter-Glo ATP luminescence, 48-72 h; max response: stronger effect = lower value
In short: as §2
Note: nearly all actives have a fitted effect of over 60% in size.
Potency is the fitted concentration of half-maximal effect.

CCOC(=O)n1ccn(C)c1=S
inactive: Potency [1] | Potency [2] | Potency [3] | Potency [4] | Potency [5] | Potency [6] | Potency [7] | Potency [8] | Potency [9] | Potency [10] | Potency [11] | Potency [12] | Potency [13] | Potency [14] | Potency [15] | Potency [16] | Potency [17] | Potency [18]

OC[C@H]1O[C@@H](n2cnc3c(=S)nc[nH]c32)[C@H](O)[C@@H]1O
active: Potency [19] 4.73 µM

O=C(O)CCCCC(=O)O
inactive: Potency [1] | Potency [2] | Potency [3] | Potency [4] | Potency [5] | Potency [6] | Potency [7] | Potency [8] | Potency [9] | Potency [10] | Potency [11] | Potency [12] | Potency [13] | Potency [14] | Potency [15] | Potency [16] | Potency [17] | Potency [18]

CC(=O)N/N=C/c1ccc([N+](=O)[O-])o1
inactive: Potency [12] | Potency [13] | max response [20] -0.507%
active: Potency [5] 5.62 µM | Potency [7] 12.6 µM | Potency [15] 6.31 µM | Potency [17] 12.6 µM

COc1cccc(CCc2ccccc2OCC(CN(C)C)OC(=O)CCC(=O)O)c1 (stereo not drawn)
inactive: max response [20] 3.68%
active: Potency [1] 4.47 µM | Potency [3] 2.13 µM | Potency [4] 12.6 µM | Potency [5] 1.12 µM | Potency [6] 10 µM | Potency [7] 2.82 µM | Potency [8] 4.47 µM | Potency [9] 4.47 µM | Potency [10] 3.55 µM | Potency [11] 5.01 µM | Potency [12] 3.79 µM | Potency [13] 3.16 µM | Potency [14] 5.01 µM | Potency [15] 4.47 µM | Potency [16] 5.62 µM | Potency [17] 4.47 µM | Potency [18] 0.757 µM

CC(C)=CCC1C(=O)N(c2ccccc2)N(c2ccccc2)C1=O
inactive: Potency [2] | Potency [6] | Potency [8] | Potency [11] | Potency [13] | Potency [15] | max response [20] -25.1%

O=C(Nc1ccc(Cl)c(Cl)c1)C1CC1
inactive: Potency [1] | Potency [2] | Potency [3] | Potency [4] | Potency [5] | Potency [6] | Potency [7] | Potency [8] | Potency [9] | Potency [10] | Potency [11] | Potency [12] | Potency [13] | Potency [14] | Potency [15] | Potency [16] | Potency [17] | Potency [18]

COc1ccc(CCN2CCC(Nc3nc4ccccc4n3Cc3ccc(F)cc3)CC2)cc1
active: Potency [1] 2 µM | Potency [2] 3.16 µM | Potency [3] 1.9 µM | Potency [4] 4.47 µM | Potency [5] 2.82 µM | Potency [6] 6.31 µM | Potency [7] 3.55 µM | Potency [8] 2.82 µM | Potency [9] 3.16 µM | Potency [10] 3.98 µM | Potency [11] 6.31 µM | Potency [12] 6.75 µM | Potency [13] 4.47 µM | Potency [14] 3.98 µM | Potency [15] 2.51 µM | Potency [16] 3.98 µM | Potency [17] 2.82 µM | Potency [18] 3.01 µM | Potency [19] 9.44 µM

CC(=O)OCC(=O)[C@@]12N=C(C)O[C@@H]1C[C@H]1[C@@H]3CCC4=CC(=O)C=C[C@]4(C)[C@H]3[C@@H](O)C[C@@]12C
inactive: outcome [19]

COc1cc(/C=C/C(=O)O[C@H]2CC[C@]34C[C@]35CC[C@]3(C)[C@@H]([C@H](C)CCC=C(C)C)CC[C@@]3(C)[C@@H]5CC[C@H]4C2(C)C)ccc1O
inactive: max response [19] 2.65%
